# Experimental data: PubChem BioAssay
# Calls of active or inactive are those of the source. Unless noted, how the calls were made is not given here.
# Legend:
# [1] = tested on: Wnt5a (protein binding on small-molecule microarray); assay: Wnt5a binders on small-molecule microarray, primary screen, biophysical, 635/667 nm fluorescence (AID 1142); settings: 635 nm fluorescence, higher = more signal;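 further: fluorescence read at 667 nm with signal to noise per printed feature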
# [2] = cell viability in Huh7 cells, primary screen, cytotoxicity control for HCV replication inhibitor project, CellTiter-Glo luminescence, basal, 48 h (AID 1143); settings: Huh7 HCV replicon, higher = more signal, called active from +8 up or from −8 down;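 further: Huh7 hepatoma cells carrying a hepatitis C replication reporter with no stimulus; test concentration not given here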
# [3] = P. aeruginosa biofilm formation inhibitors, primary screen, PAO1 strain, BacTiter-Glo luminescence, LB-PBS (AID 1144); settings: 12 h, higher = more signal
# [4] = CREB reporter modulators without forskolin, primary screen, cell-based, PC12, CRE-LacZ reporter, unstimulated (AID 1145); settings: no forskolin, luminescence, 4.5 h, higher = more signal, called active from +8 up or from −8 down
# [5] = CREB reporter modulators under forskolin, primary screen, cell-based, PC12, CRE-LacZ reporter, forskolin-stimulated (AID 1146); settings: luminescence, 4.5 h, higher = more signal, called active from +8 up or from −8 down;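 further: PC12 cells with 6xCRE LacZ reporter stimulated by forskolin 10 µM; beta-galactosidase reporter signal reflecting CREB driven transcription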
# [6] = target: Streptavidin (Streptomyces avidinii) (UniProt P22629); assay: streptavidin binders on small-molecule microarray, primary screen, artefact control for SMM compound annotation, biophysical, 635/667 nm fluorescence (AID 1147); settings: streptavidin binding, higher = more signal;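 further: signal reflects streptavidin binding to arrayed compounds as a control protein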
# Sequence of Streptavidin (Streptomyces avidinii) (P22629 whole entry, looked up): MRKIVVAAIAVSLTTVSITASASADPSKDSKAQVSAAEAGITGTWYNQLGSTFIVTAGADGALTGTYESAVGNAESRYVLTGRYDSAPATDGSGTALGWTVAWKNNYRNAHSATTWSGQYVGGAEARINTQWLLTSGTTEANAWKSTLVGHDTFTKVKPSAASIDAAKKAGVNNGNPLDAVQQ
# [7] = small-molecule binders of probe aInhba, primary screen, biochemical, small-molecule microarray, 635/667 nm fluorescence (AID 1148); settings: higher = more signal;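 further: score merges 667nm spot fluorescence with signal-to-noise for antibody binding to printed compounds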
# Torsin-1A (Homo sapiens) [8] = target: Torsin-1A (Homo sapiens) (UniProt O14656); assay: torsin A binders from cell lysate, primary screen, small-molecule microarray, wild-type, 635/667 nm (AID 1149); settings: COS7 hTOR1A-WT lysate, 635 nm fluorescence, higher = more signal
# Sequence of Torsin-1A (Homo sapiens) (O14656 whole entry, looked up): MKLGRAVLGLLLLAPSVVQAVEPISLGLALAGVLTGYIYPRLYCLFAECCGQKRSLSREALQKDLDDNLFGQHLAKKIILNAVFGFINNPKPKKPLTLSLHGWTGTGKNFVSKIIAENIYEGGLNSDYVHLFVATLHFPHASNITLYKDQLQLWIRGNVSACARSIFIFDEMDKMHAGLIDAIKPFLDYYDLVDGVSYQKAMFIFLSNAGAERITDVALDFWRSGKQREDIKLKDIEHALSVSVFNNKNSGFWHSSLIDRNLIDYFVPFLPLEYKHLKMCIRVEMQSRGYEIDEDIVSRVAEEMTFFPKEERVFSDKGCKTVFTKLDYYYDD
# Torsin-1A (Homo sapiens) [9] = target: Torsin-1A (Homo sapiens) (UniProt O14656); assay: small-molecule binders of mutant TOR1A in lysate, primary screen, cell lysate, small-molecule microarray, COS7 lysate, 635/667 nm fluorescence (AID 1150); settings: COS7 hTOR1A mutant lysate, 635 nm fluorescence, higher = more signal;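 further: score pools 667 nm emission and signal to noise measuring lysate protein binding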
# [10] = tested on: Sonic hedgehog protein (Shh); assay: small-molecule binders of Shh protein, primary screen, biochemical, small-molecule microarray, 635/667 nm fluorescence (AID 1151); settings: small-molecule microarray binding, 635 nm fluorescence; higher = more signal;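 further: Shh protein binding to compounds spotted on small-molecule microarray slides; score combines spot fluorescence intensity with signal-to-noise across triplicate slides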
Compound,composite z-score [1],z-score [2],z-score [3],z-score [4],z-score [5],composite z-score [6],composite z-score [7],composite z-score (Torsin-1A (Homo sapiens) [8]),composite z-score (Torsin-1A (Homo sapiens) [9]),composite z-score [10]
CCOC(=O)[C@H](Cc1ccccc1)NC(=O)CCC1CC(OC(=O)NCCc2ccc(F)cc2)CC2(CCCC(COC(=O)NCCOC)O2)O1 (stereo not given in full),1.58,-0.326 (inactive),-0.852 (inactive),0.473 (inactive),-0.728 (inactive),1.19,0.122,0.998,0.753,0.784
COc1ccc(O[C@@H]2[C@H](O)CO[C@H]2C=Cc2ccccc2)cc1,-0.0668,-0.617 (inactive),-1.74 (inactive),0.284 (inactive),-1.04 (inactive),-0.06,-0.179,-0.696,-0.668,0.253
CCN1C(=O)[C@H]2[C@H]3[C@H](O)[C@H](O)CC(=NNC(=O)OCc4ccc(OC)cc4)[C@@H]3CC[C@H]2C1=O,-0.0453,0.821 (inactive),-0.409 (inactive),-0.291 (inactive),-0.523 (inactive),-0.0023,-0.0521,-1.18,-0.703,-1.17
COC(=O)[C@@H]1CC[C@H](C)[C@@H](c2ccc(C)cc2)N1C(=O)c1ccc(C=NOCC[C@@H]2C=C[C@H](OC(C)=O)[C@@H](COC(C)=O)O2)cc1,0.133,-0.689 (inactive),0.637 (inactive),4.56 (inactive),-0.0189 (inactive),0.342,-0.0477,0.612,0.481,0.681
COC(=O)CC=C[C@@H](C)[C@@H](C=NOC[C@H]1O[C@H](c2ccccc2)C=C[C@@H]1Oc1ccc(OC)cc1)OC,0.0372,-0.193 (inactive),0.257 (inactive),1.34 (inactive),0.611 (inactive),-0.682,-0.208,-0.52,-0.305,0.161
CCOC(=O)[C@H](CC(C)C)NC(=O)CCC1CC(OC(=O)NCCc2ccc(F)cc2)CC2(CCCC(COC(=O)NCCC(C)C)O2)O1 (stereo not given in full),-0.0436,-0.439 (inactive),0.288 (inactive),0.91 (inactive),-0.457 (inactive),2.06,-0.0963,-0.239,0.204,0.318
CCCNC(=O)OC[C@H]1O[C@H](CCON=C(C)CCN2CCCc3nc(C)c(C)cc32)C=C[C@@H]1Oc1ccc(OC)cc1,0.146,-2.37 (inactive),-0.489 (inactive),2.72 (inactive),0.367 (inactive),0.668,0.0028,0.182,-0.0347,0.368
CCOC(=O)[C@H](CC(C)C)NC(=O)CCC1CC(OC(=O)NCc2ccc3c(c2)OCO3)CC2(CCCC(COC(=O)NCC(c3ccccc3)c3ccccc3)O2)O1 (stereo not given in full),0.222,-0.356 (inactive),-0.187 (inactive),0.111 (inactive),1.67 (inactive),-0.201,-0.0405,0.0929,0.351,1.77
CCOC(=O)[C@H](Cc1ccccc1)NC(=O)CCC1CC(OC(=O)NCCc2ccc(F)cc2)CC2(CCCC(COC(=O)NCCc3ccc(Cl)cc3)O2)O1 (stereo not given in full),0.108,-0.0147 (inactive),-0.288 (inactive),-0.526 (inactive),0.483 (inactive),0.391,-0.0494,0.371,0.837,0.726
O=c1n(Cc2cc3c(cc2Cl)OCO3)c(=O)n2n1CC[C@@H]1C(=NOCc3ccccc3)[C@H]3O[C@H]3[C@@H](O)[C@@H]12,0.141,-0.742 (inactive),0.692 (inactive),0.16 (inactive),1.87 (inactive),0.767,-0.0509,0.582,0.223,0.365
CCOC(=O)[C@H](CC(C)C)NC(=O)CCC1CC(OC(=O)NCc2cccc3ccccc23)CC2(CCCC(COC(=O)NCCOc3ccccc3)O2)O1 (stereo not given in full),0.746,-0.248 (inactive),-0.477 (inactive),-0.526 (inactive),-0.519 (inactive),0.628,0.0248,0.236,0.117,0.805
CO[C@H]1COC(=O)CC=C[C@H](C)[C@@H](OC)COC(=O)[C@H](C)COC(=O)CC=C[C@@H]1C,-0.144,-0.0417 (inactive),-0.165 (inactive),-0.93 (inactive),-0.724 (inactive),-0.127,-0.208,1.1,1.01,1.93
COc1ccc(O[C@H]2C=C[C@@H](c3ccccc3)O[C@@H]2CON=C(C)CCN2CCc3nc(-c4ccccc4)c(-c4ccccc4)cc3C2)cc1,-0.193,-0.203 (inactive),-0.18 (inactive),1.62 (inactive),0.703 (inactive),0.852,-0.0719,-0.449,-0.199,0.194
COCCNC(=O)OCC1CCCC2(CC(OC(=O)NCc3ccc4c(c3)OCO4)CC(CCC(=O)N[C@@H](C)C(=O)OC)O2)O1 (stereo not given in full),-0.0558,-0.773 (inactive),-0.0785 (inactive),-0.0755 (inactive),0.468 (inactive),0.303,-0.205,0.308,0.551,1.5
COC(=O)CC=C[C@@H](C)[C@@H](C=NO[C@@H](C)c1cc(-c2c(C)cc(C)cc2C)no1)NS(=O)(=O)c1ccc(C)cc1,-0.475,-2.83 (inactive),0.054 (inactive),4.2 (inactive),0.0267 (inactive),-0.195,-0.261,-1.05,-1.32,-1.63
